The values below come from PubChem BioAssay AID836 (Columbia University Molecular Screening Center, 2007).

The whole screen tested about 91,000 compounds, of which about 160 (0.18%) were called active. The full list was thinned out, with actives kept by preference. A number with no mark means an inactive call.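 How the source made its calls: active means inhibition above the batch mean plus 3 SD and confirmed as a hit by visual image inspection (cut at about 30% in these data, passing the limit was not always enough); inconclusive means above the inhibition threshold but rejected on visual inspection; inactive means the rest.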

This experiment in a line: disruptors of actin filament network in HUVEC – imaging, phalloidin staining, high-content imaging, primary screen (AID 836). The conditions noted are these: HUVEC TNFa F-actin phalloidin imaging, at 2 µM, stronger effect = higher value.
A word on the inhibition: it is the drop in the measured response relative to a control, in per cent. Consider `CCOc1ccc(-c2c(C)n([O-])c3c([n+]2=O)CCCC3)cc1`, for which the inhibition was -18.2%.

Turning to `CC(C)C(C)NC(=O)COc1ncnc2ccccc12` (centres undefined), the inhibition was 2.1%.

In the case of `COCCN1C(=O)c2oc3c(C)cc(C)cc3c(=O)c2C1c1cccc(O)c1` (centres undefined), the inhibition was 53.6% (active).

For `O=C(CN1CCCCCC1)Nc1ccc(Br)cc1Br`, the inhibition was 12.8%.

Regarding `COc1ccc(CN(C(=O)CSc2nnc(-c3ccc(OC)c(OC)c3)o2)c2ccc(F)cc2)cc1`, the inhibition is 15.5%.

Regarding `Cc1cccc(N(CC(=O)Nc2ccc(-c3nc4ccc(C)cc4s3)cc2)S(C)(=O)=O)c1`, the inhibition is 29.8%.

With `Cc1ccc(NC(=S)NC2CCCC2)cc1`, the inhibition was 0.9%.

For `CCc1cccc2c(C=C(C#N)C#N)cn(CC(=O)N3CCCCC3)c12`, the inhibition is 9.3%.

Take `COc1cccc(C(=O)NNC(=O)c2ccccc2Br)c1`: the inhibition was -16.2%.

As to `COc1ccccc1OCCNc1cc(N2CCOCC2)ccc1[N+](=O)[O-]`, the inhibition is 5.1%.

For `COc1cccc(/C=N/NC(=O)c2cccc([N+](=O)[O-])c2)c1OS(=O)(=O)c1ccc(C)cc1`, the inhibition was -0.8%.

Consider `CC(=O)c1cn(CCCCCCCCCCn2cc(C(C)=O)c(=O)[nH]c2=O)c(=O)[nH]c1=O`, for which the inhibition is 6.8%.

Take `CC(C)c1ccc(NC(=O)CCN2C(=O)c3ccc([N+](=O)[O-])cc3C2=O)cc1`: the inhibition was -2%.

With `CC(Oc1ccc(F)cc1F)C(=O)/C=C/N(C)C` (centres undefined), the inhibition is -4.4%.

For `O=C(CSCc1ccc([N+](=O)[O-])cc1)NCCSCc1ccccc1`, the inhibition was -4.8%.

`O=C(O)c1ccccc1NC(=S)NC(NC(=O)c1ccccc1[N+](=O)[O-])C(Cl)(Cl)Cl` (centres undefined): the inhibition is -20.2%.

Turning to `O=C(Nc1ccccc1)O/N=C1\CCCCC1c1ccc([N+](=O)[O-])cc1[N+](=O)[O-]` (centres undefined), the inhibition was -8.4%.

With `CCOC(=O)c1nn(-c2cccc(C)c2)cc1C(=O)c1ccccc1`, the inhibition is 5.4%.

As for `CC(C)CC(=O)N1CCC(O)(CS(=O)(=O)Cc2ccccc2)CC1`, the inhibition is 34.4%.

As for `COC(=O)c1ccc(C(=O)OC)c(NC(=S)N2CCCCC2)c1`, the inhibition was -4.3%.

Consider `COc1ccc(O)c(C(=O)c2cnc3onc(C(C)C)c3c2)c1`, for which the inhibition was 0.9%.

For the compound `COc1ccc(Oc2c(Cl)cnn(-c3ccccc3)c2=O)cc1`, the inhibition is -7.9%.

As to `CC1=C(C(=O)Nc2ccc(Cl)cc2)C(c2ccco2)NC(=O)N1` (centres undefined), the inhibition is -60.1%.

Regarding `c1ccc2c(C[n+]3csc4ccccc43)cccc2c1`, the inhibition is 1.4%.

On to `O=C(CSCc1c(Cl)cccc1Cl)NN1C(=O)c2ccccc2C1=O`, for which the inhibition is 11.9%.

Take `C=CCn1c(Oc2ccc(C(=O)OC)cc2)nc2c1c(=O)n(C)c(=O)n2C`: the inhibition is 13.6%.

Turning to `O=C(CCCN1C(=O)c2cccc3cccc(c23)C1=O)N1CCN(Cc2ccc3c(c2)OCO3)CC1`, the inhibition was 21%.

In the case of `O=C(c1ccccc1)c1cc(-c2ccccn2)c(N2CCOCC2)s1`, the inhibition was -8.8%.

`Cc1c(Br)c([N+](=O)[O-])nn1C(C)C(=O)Nc1nccs1` (centres undefined): the inhibition was 7.3%.

With `COc1cccc(NC(=O)c2nn(C34CC5CC(CC(C5)C3)C4)cc2[N+](=O)[O-])c1`, the inhibition is 14%.

Take `NC(=O)C1(N2CCCCC2)CCN(C(=S)Nc2ccc(Cl)cc2)CC1`: the inhibition was -20.4%.

For `O=C(CSc1ccccc1)Nc1ccc(NC(=O)c2ccco2)cc1`, the inhibition is 20.5%.

Turning to `Cc1ccc(C(=O)N/C(=C/C=C/c2ccccc2)C(=O)NCc2ccco2)cc1`, the inhibition is 19.4%.

`COc1cc(C(=S)N2CCOCC2)cc(OC)c1OC(=O)c1cc([N+](=O)[O-])c(C)c([N+](=O)[O-])c1`: the inhibition was -7.7%.

For `CN1OC(COC(=O)c2ccc(Cl)cc2)CC1c1ccccc1` (centres undefined), the inhibition was 6.5%.

As to `COc1cc(/C=N\NC(=O)C2C(=O)NCC2c2ccccc2)cc(OC)c1O` (centres undefined), the inhibition is 2%.

Take `Cc1occc1C(=O)NNC(=S)NCC(C)C`: the inhibition was -20.3%.

For the compound `Cn1c2ccccc2n2c(=O)c(=O)n(CC(=O)c3ccc(F)cc3)nc12`, the inhibition is -17.3%.

`Nc1c(-c2cccc(Cl)c2)cnn1-c1cccc([N+](=O)[O-])c1`: the inhibition was 14.9%.

Turning to `CCOC(=O)N1CCN(c2c(NCCCN3CCCC(C)C3)c(=O)c2=O)CC1` (centres undefined), the inhibition was 8.2%.

Consider `COc1ccc(O)c(C=Nc2cc(C)on2)c1`, for which the inhibition is 73.6% (active).

With `Cc1ccc(-c2nc3ccccc3[nH]2)cc1NC(=O)c1sc2ccccc2c1Cl`, the inhibition is -19%.

Consider `COc1ccccc1NC(=O)c1ccc2nc(N3C(=O)CCC3=O)sc2c1`, for which the inhibition is 19.2%.

For `COC(=O)C(C)Oc1ccc2c(-c3cccc([N+](=O)[O-])c3)cc(=O)oc2c1` (centres undefined), the inhibition was 19.5%.

Regarding `COc1cccc(NC(=O)C2c3cc(OC)c(OC)cc3C(=O)N(C)C2c2cccnc2)c1` (centres undefined), the inhibition is 29%.

Consider `NC(=O)COc1ccc(/C=N/NC(=O)C2CCCN2S(=O)(=O)c2ccc(Cl)cc2)cc1` (centres undefined), for which the inhibition is -7.7%.

As to `Cc1ccc(C)c(NC(=O)C2Cc3ccccc3CN2C(=O)OCc2ccccc2)c1` (centres undefined), the inhibition is 26.6%.

For the compound `Cc1[nH]c2ccccc2c1C(=O)COC(=O)C(C)C`, the inhibition was -13%.

`CCOC(=O)Cn1c(SC)nc2sc3c(c2c1=O)CC(C)(C)OC3`: the inhibition was 81.7% (active).

As to `COc1cc(C(=O)NC(=S)NCc2ccco2)cc(OC)c1OC`, the inhibition was -26%.

On to `Cc1ccc(-c2nnc(-n3nnc4ccccc43)c3ccccc23)cc1`, for which the inhibition was -2%.

Take `CC(C)c1ccc(/C=C/C(=O)NNC(=O)c2cccnc2)cc1`: the inhibition was 1.1%.

As for `C=CCOc1cccc(CNn2cn[nH]c2=S)c1`, the inhibition was 0.7%.

Consider `O=C(/C=C/c1cc2c(cc1Br)OCO2)NCc1ccc(Cl)cc1`, for which the inhibition was 7.8%.

Take `CCNC(=S)Nc1cccc(Cl)c1C`: the inhibition is 11.2%.

`C=CCOc1c2ccc(C(=O)N(CC)c3ccc(OC)cc3)cc2nn1C`: the inhibition is 12.9%.

With `COc1ccc(-c2nnc(SCC(=O)NC3CCCCC3)o2)cc1OC`, the inhibition is 30.5% (active).

On to `CSCc1cc(N2CCOCC2)nc(SCc2ccc(Cl)cc2Cl)n1`, for which the inhibition is 3.4%.

For the compound `CCCNC(=S)NC1CC2CCCC(C1)N2CC(C)C` (centres undefined), the inhibition was 14.2%.

In the case of `O=C1CCCC2=C1C(c1ccccc1)n1c(s/c(=C/c3cccc(F)c3)c1=O)=N2` (centres undefined), the inhibition was 0.6%.

With `COc1ccccc1C(=O)NN1C(=O)C2C3C=CC(O3)C2C1=O` (centres undefined), the inhibition was -1%.

Consider `Oc1ccccc1/C=N/n1c(-c2cccs2)n[nH]c1=S`, for which the inhibition is -11.3%.

As to `COc1ccccc1NC(=O)[C@H](COCc1ccccc1)NC(=O)OC(C)(C)C`, the inhibition was -9.9%.

Regarding `CC(=O)N1Cc2ccccc2CC1C(=O)O` (centres undefined), the inhibition is -11.9%.
